Results as given in PubChem BioAssay.

The compounds below were run on Fibrinogen (Alexa647-labelled) (assay: fibrinogen binders on compound microarrays, profiling panel, artefact control for SMM control-protein annotation, biochemical, small-molecule microarray, 635/667 nm fluorescence (AID 1131;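 also: z-score merges 667 nm fluorescence with per-spot signal-to-noise over triplicate slides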)). Details: fibrinogen-A647 binding fluorescence, higher = more signal.

Row | Structure (SMILES) | composite z-score
1 | C=C(COC)/C(=C/C[C@@H](OC(C)=O)c1ccc(CO)o1)c1cc(C(=O)OC)ccc1OC | -0.341
2 | C=CCC(OC(C)=O)[C@@H]1[C@@H](N(Cc2cccc3ccccc23)C(=O)Cc2ccc(F)cc2)c2cc(OCCCO)ccc2N1C(=O)c1ccc(-c2ccccc2)cc1 (stereo not given in full) | 0.674
3 | CC(=O)NCCCC[C@@H]1NC(=O)[C@H]2C[C@@H](C(=O)NCCCCCNC(=O)CS)[C@@H](c3cccc(OCCO)c3)N2C1=O | 0.108
4 | COCCOC(=O)N1C(=O)[C@@]2(c3cc(C#CCC(C(=O)OC)C(=O)OC)ccc31)[C@H](c1ccc(O)cc1)N1[C@H](c3ccccc3)[C@H](c3ccccc3)OC(=O)[C@H]1[C@@H]2C(=O)NC[C@H](O)c1ccccc1 | 0.8
5 | Cc1ccccc1C(O)C1C=CC2C(=O)N(c3ccccc3)C(=O)C2N1Nc1ccc([N+](=O)[O-])cc1 (stereo not given) | 1.01
6 | Cc1cccc([C@H]2C[C@H]3C(Br)=C[C@@H]2C(=O)[C@]32CO2)c1 | -0.145
7 | CCOC(=O)C=Cc1ccccc1O | 0.881
8 | CCOC(=O)C1=CCC(c2ccccc2)N(S(=O)(=O)c2ccc([N+](=O)[O-])cc2)C1 (stereo not given) | -0.773
9 | C=C(CCCC)C(=O)CC[C@@H](OC(=O)c1cccnc1)c1ccc(OCCO)cc1 | -0.0496
10 | CC(C)C[C@@H]1NC(=O)CNC(=O)[C@@]23C(=O)N[C@@H](Cc4ccccc4)C2[C@H](C)[C@@]2(C)O[C@H]2C3/C=C/C/C=C\CNC1=O (stereo not given in full) | 0.949
11 | [N-]=[N+]=Nc1ccccc1C[C@@]1(C(=O)O)N=C(c2ccc(OCCCO)cc2)O[C@@H]1c1ccccc1N=[N+]=[N-] | 0.963
12 | CCCCC(=O)N(CCN1CCOCC1)[C@@H]1CC(C(=O)NCCO)=C[C@H](Oc2c(I)cc(CO)cc2OC)[C@H]1O | -0.0237
13 | COc1ccc(C#Cc2ccc3c(c2)[C@]2(C(=O)N3)[C@H](C(=O)N3CCCCCCC3)[C@H]3C(=O)O[C@H](c4ccccc4)[C@H](c4ccccc4)N3[C@@H]2c2ccc(O)cc2)cc1 | 0.729
14 | CCOC(=O)C1=C[C@@H](c2ccccc2)N(S(=O)(=O)c2ccc(C)cc2)[C@H]1c1ccccc1 | -0.276
15 | COCCOC(=O)N1C(=O)[C@@]2(c3cc(C#CCCO)ccc31)[C@H](C(N)=O)[C@H]1C(=O)O[C@H](c3ccccc3)[C@H](c3ccccc3)N1[C@@H]2c1ccc(OCCO)cc1 | 0.877
16 | C=C(/C(=C/C[C@@H](OC(C)=O)c1ccc(CO)o1)c1cc(C(=O)OC)ccc1OC)C(C)C | 0.0384
17 | CCCCCCCCCCC(O)C1C=CC2C(=O)N(C)C(=O)C2N1Nc1cc(OC)c(OC)c(OC)c1 (stereo not given) | -0.203
18 | C=CCC(OC(C)=O)[C@@H]1[C@@H](N(Cc2ccc(-c3ccccc3)cc2)C(=O)Cc2ccc(F)cc2)c2cc(OCCCO)ccc2N1C(=O)Cc1ccc2ccccc2c1 (stereo not given in full) | -0.198
19 | COCCOC(=O)N1C(=O)[C@@]2(c3cc(C#CCNC(N)=O)ccc31)[C@H](c1ccc(OCCO)cc1)N1[C@H](c3ccccc3)[C@H](c3ccccc3)OC(=O)[C@H]1[C@@H]2C(=O)NC[C@H](O)c1ccccc1 | 0.942
20 | C=C[C@@H](C)[C@H](O)c1ccc(OCCO)cc1 | -1.82
21 | CC(=O)N1CC(C(O)C2C=CC3C(=O)NC(=O)C3N2Nc2ccc(Cl)cc2Cl)c2ccccc21 (stereo not given) | 0.439
22 | Nc1cc(Br)ccc1C(=O)O | 0.777
23 | C=C(CCCC)/C(=C/C[C@H](OC(C)=O)c1ccc(OCCO)cc1)c1cc(C(=O)OC)ccc1OC | 0.046
24 | C=C(COC)/C(=C/C[C@H](OC(C)=O)c1cccc(OCCO)c1)c1cnc2ccccc2c1 | 0.246
25 | C=CCNC(=O)[C@H]1[C@@H]2C(=O)O[C@@H](c3ccccc3)[C@@H](c3ccccc3)N2[C@@H](c2ccc(OCCO)cc2)[C@]12C(=O)N(C(=O)OCCOC)c1ccc(C#Cc3ccc(OC)cc3)cc12 | 0.904

The compounds below were run against Follistatin (Homo sapiens) (UniProt P19883) (assay: follistatin binders on small-molecule microarrays, primary screen, biochemical, small-molecule microarray, 635/667 nm fluorescence (AID 1132)). Details: FST binding, 635 nm fluorescence, higher = more signal.
Chain of Follistatin (Homo sapiens) (P19883 whole entry, looked up): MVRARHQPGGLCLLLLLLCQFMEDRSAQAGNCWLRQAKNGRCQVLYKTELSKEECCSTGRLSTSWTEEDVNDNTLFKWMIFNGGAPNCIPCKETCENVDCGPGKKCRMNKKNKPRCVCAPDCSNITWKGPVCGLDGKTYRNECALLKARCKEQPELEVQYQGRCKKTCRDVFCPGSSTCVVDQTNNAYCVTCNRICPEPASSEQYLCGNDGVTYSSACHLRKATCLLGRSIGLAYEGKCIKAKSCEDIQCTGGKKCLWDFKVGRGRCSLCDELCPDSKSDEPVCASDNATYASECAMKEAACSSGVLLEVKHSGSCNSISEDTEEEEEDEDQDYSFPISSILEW

Row | Structure (SMILES) | composite z-score
26 | CN1C=C(C(=O)OCCS(C)(=O)=O)C(C(=O)OCCS(C)(=O)=O)=CC(c2ccc(CO)cc2)=CC1c1cccs1 (stereo not given) | 0.793
27 | CS(=O)(=O)CCOC(=O)C1=CC(CCCO)=CC(C2CC2)N(Cc2cccc(OC(F)(F)F)c2)C=C1C(=O)OCCS(C)(=O)=O (stereo not given) | -0.0478
28 | CC(C)[C@H]1NC(=O)[C@@]23C(=O)N[C@@H](Cc4ccccc4)C2[C@H](C)[C@@]2(C)O[C@H]2C3/C=C/C/C=C\CNC(=O)[C@H](Cc2ccccc2)NC1=O (stereo not given in full) | 1.31
29 | Cc1ccc(S[C@]2(C(=O)NCc3ccccc3)CC(=O)N(Cc3cc(C(F)(F)F)cc(C(F)(F)F)c3)[C@@H]2c2ccc(CO)cc2I)cc1 | -1.18
30 | CN(C)C(=O)[C@@]1(Cc2ccccc2N=[N+]=[N-])N=C(c2ccc(OCCCO)cc2)O[C@H]1c1ccccc1 | 1.15
31 | COCC1=C2[C@@H](CCc3ccccc3)OB(O)C[C@@H]2[C@@H]2C(=O)N(C)C(=O)[C@@H]2C1 | 0.309
32 | O=C1C2C=CC(C(O)c3ccco3)N(Nc3ccccc3)C2C(=O)N1c1ccccc1 (stereo not given) | -0.118
33 | NC(=O)[C@H]1[C@@H]2C(=O)O[C@@H](c3ccccc3)[C@@H](c3ccccc3)N2[C@@H](c2ccc(O)cc2)[C@]12C(=O)Nc1ccc(C#CC3=CCCCC3)cc12 | 0.959
34 | C=C(/C(=C/C[C@@H](OC(=O)c1ccncc1)c1cccc(OCCO)c1)c1cnc2ccccc2c1)C(C)C | 1.42
35 | CC(C)[C@H]1NC(=O)[C@@]23C(=O)N[C@@H](Cc4ccccc4)C2[C@H](C)[C@@]2(C)O[C@H]2C3/C=C/CCC/C=C/CNC(=O)[C@H](Cc2ccccc2)NC1=O (stereo not given in full) | 0.283
36 | C=C(COC)/C(=C/C[C@@H](OC(C)=O)c1ccc(CO)o1)c1cc(C(=O)OC)ccc1OC | 0.758
37 | C=CCC(OC(C)=O)[C@@H]1[C@@H](N(Cc2cccc3ccccc23)C(=O)Cc2ccc(F)cc2)c2cc(OCCCO)ccc2N1C(=O)c1ccc(-c2ccccc2)cc1 (stereo not given in full) | -0.0679
38 | CC(=O)NCCCC[C@@H]1NC(=O)[C@H]2C[C@@H](C(=O)NCCCCCNC(=O)CS)[C@@H](c3cccc(OCCO)c3)N2C1=O | 1.33
39 | COCCOC(=O)N1C(=O)[C@@]2(c3cc(C#CCC(C(=O)OC)C(=O)OC)ccc31)[C@H](c1ccc(O)cc1)N1[C@H](c3ccccc3)[C@H](c3ccccc3)OC(=O)[C@H]1[C@@H]2C(=O)NC[C@H](O)c1ccccc1 | 1.11
40 | Cc1ccccc1C(O)C1C=CC2C(=O)N(c3ccccc3)C(=O)C2N1Nc1ccc([N+](=O)[O-])cc1 (stereo not given) | 1.23
41 | Cc1cccc([C@H]2C[C@H]3C(Br)=C[C@@H]2C(=O)[C@]32CO2)c1 | 0.243
42 | CCOC(=O)C=Cc1ccccc1O | 0.79
43 | CCOC(=O)C1=CCC(c2ccccc2)N(S(=O)(=O)c2ccc([N+](=O)[O-])cc2)C1 (stereo not given) | 0.0227

Row | Structure (SMILES) | composite z-score
44 | C=C(CCCC)C(=O)CC[C@@H](OC(=O)c1cccnc1)c1ccc(OCCO)cc1 | 1.47
45 | CC(C)C[C@@H]1NC(=O)CNC(=O)[C@@]23C(=O)N[C@@H](Cc4ccccc4)C2[C@H](C)[C@@]2(C)O[C@H]2C3/C=C/C/C=C\CNC1=O (stereo not given in full) | 1.08
46 | [N-]=[N+]=Nc1ccccc1C[C@@]1(C(=O)O)N=C(c2ccc(OCCCO)cc2)O[C@@H]1c1ccccc1N=[N+]=[N-] | 0.46
47 | CCCCC(=O)N(CCN1CCOCC1)[C@@H]1CC(C(=O)NCCO)=C[C@H](Oc2c(I)cc(CO)cc2OC)[C@H]1O | 0.328
48 | COc1ccc(C#Cc2ccc3c(c2)[C@]2(C(=O)N3)[C@H](C(=O)N3CCCCCCC3)[C@H]3C(=O)O[C@H](c4ccccc4)[C@H](c4ccccc4)N3[C@@H]2c2ccc(O)cc2)cc1 | 1.31
49 | CCOC(=O)C1=C[C@@H](c2ccccc2)N(S(=O)(=O)c2ccc(C)cc2)[C@H]1c1ccccc1 | 0.379
50 | COCCOC(=O)N1C(=O)[C@@]2(c3cc(C#CCCO)ccc31)[C@H](C(N)=O)[C@H]1C(=O)O[C@H](c3ccccc3)[C@H](c3ccccc3)N1[C@@H]2c1ccc(OCCO)cc1 | 1.09
51 | C=C(/C(=C/C[C@@H](OC(C)=O)c1ccc(CO)o1)c1cc(C(=O)OC)ccc1OC)C(C)C | 0.913
52 | CCCCCCCCCCC(O)C1C=CC2C(=O)N(C)C(=O)C2N1Nc1cc(OC)c(OC)c(OC)c1 (stereo not given) | -0.763
53 | C=CCC(OC(C)=O)[C@@H]1[C@@H](N(Cc2ccc(-c3ccccc3)cc2)C(=O)Cc2ccc(F)cc2)c2cc(OCCCO)ccc2N1C(=O)Cc1ccc2ccccc2c1 (stereo not given in full) | 0.305
54 | COCCOC(=O)N1C(=O)[C@@]2(c3cc(C#CCNC(N)=O)ccc31)[C@H](c1ccc(OCCO)cc1)N1[C@H](c3ccccc3)[C@H](c3ccccc3)OC(=O)[C@H]1[C@@H]2C(=O)NC[C@H](O)c1ccccc1 | 1.37
55 | C=C[C@@H](C)[C@H](O)c1ccc(OCCO)cc1 | -0.808
56 | CC(=O)N1CC(C(O)C2C=CC3C(=O)NC(=O)C3N2Nc2ccc(Cl)cc2Cl)c2ccccc21 (stereo not given) | 0.772
57 | Nc1cc(Br)ccc1C(=O)O | 0.181
58 | C=C(CCCC)/C(=C/C[C@H](OC(C)=O)c1ccc(OCCO)cc1)c1cc(C(=O)OC)ccc1OC | 0.935
59 | C=C(COC)/C(=C/C[C@H](OC(C)=O)c1cccc(OCCO)c1)c1cnc2ccccc2c1 | 1.46
60 | C=CCNC(=O)[C@H]1[C@@H]2C(=O)O[C@@H](c3ccccc3)[C@@H](c3ccccc3)N2[C@@H](c2ccc(OCCO)cc2)[C@]12C(=O)N(C(=O)OCCOC)c1ccc(C#Cc3ccc(OC)cc3)cc12 | 1.22
